AI-2 QS mod = Vibrio harveyi AI-2 quorum sensing modulation; Vibrio harveyi JMH597 AI-2 luminescence/OD600 ratio, 9 h; stronger effect = lower value; strain lacks LuxN and CqsS sensors; 0 = neutral-control median; activity change, % at 7.5 µM; actives 0.4% (n = 300,000); in the data active = activity change below about -75%, passing the limit was not always enough;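 note: luminescence divided by OD600 gain over 9 h not by final OD600 alone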
Hsp70 act = switches on Hsp70 transcription. activation, % at 10 µM. actives 0.04% (n = 200,000). AID 1203. HeLa Hsp70 promoter luciferase reporter, luminescence; scaled: vehicle 0, proteasome-inhibitor control 100%;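 active = activation above the mean across all tested compounds plus 3 SD, cutoff set per campaign, cut at about 5.5% in these data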
S1P3 antagonist = S1P3 (human) receptor antagonism; Q99500; CHO S1P3 NFAT-BLA reporter, FRET fluorescence, antagonist mode; inhibition, % at 4.98 µM; actives 0.27% (n = 170,000);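 active = inhibition above the plate cutoff, the mean inhibition of test wells on that plate plus 3 SD, cut at about 28% in these data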;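 note: cells challenged with S1P at its EC80 of 0.8 µM; blue over green emission ratio from cleaved BLA substrate after 4 h stimulation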
S1P4 antagonist = human S1P4 receptor antagonism. O95977. S1P4-expressing cells, antagonist mode, reporter read-out. inhibition, % at 4.98 µM. actives 0.26% (n = 220,000). AID 1510; in the data active = inhibition above about 29%
S1P4 ag = activates the human S1P4 receptor; O95977; S1P4-expressing cell line, agonist reporter assay; activation, % at 4.98 µM; actives 0.35% (n = 220,000); AID 1509; in the data active = activation above about 11%
S1P4 agonist cf = confirmation of human S1P4 receptor agonists. actives 7% (n = 740). activation, % at 4.98 µM. shares compounds with S1P4 ag. S1P4 agonist cell-based reporter assay; in the data active = activation above about 12%
S1P1 ag = counter-screen for S1P4 agonists: agonists of human S1P1; S1P1 agonist cell-based assay, activation; actives 4% (n = 740); activation, % at 4.98 µM; shares compounds with S1P4 ag; in the data active = activation above about 21%
Target sequence (P21453 whole entry, looked up): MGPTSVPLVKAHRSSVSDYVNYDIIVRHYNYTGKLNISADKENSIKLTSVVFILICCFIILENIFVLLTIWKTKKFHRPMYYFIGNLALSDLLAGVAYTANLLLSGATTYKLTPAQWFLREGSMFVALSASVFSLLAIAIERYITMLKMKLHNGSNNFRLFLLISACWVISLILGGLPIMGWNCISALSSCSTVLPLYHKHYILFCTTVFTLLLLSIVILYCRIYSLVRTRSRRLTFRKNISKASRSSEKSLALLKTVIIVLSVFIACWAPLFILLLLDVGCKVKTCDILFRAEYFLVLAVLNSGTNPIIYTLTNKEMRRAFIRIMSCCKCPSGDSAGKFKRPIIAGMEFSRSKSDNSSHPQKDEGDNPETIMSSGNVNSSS
Numbers stand for hits; i = inactive; ? = inconclusive; nt = not tested or not shown. A selection: hits, their analogues and other compounds. The true share with any hit is near 0.97%.

SMILES	AI-2 QS mod	Hsp70 act	S1P3 antagonist	S1P4 antagonist	S1P4 ag	S1P4 agonist cf	S1P1 ag
O=C(/C=C/c1ccccc1)NC(=S)NNC(=O)c1cnccn1	i	nt	i	i	i	nt	nt
CC(C)c1ccc(S(=O)(=O)N2CCN(C(=O)C3CCN(C(=O)c4ccc(F)cc4)CC3)CC2)cc1	i	nt	nt	nt	nt	nt	nt
CC(=O)Nc1cccc(NC(=O)CSc2nnnn2C(C)C)c1	i	i	i	i	i	nt	nt
COc1ccc(OC(C)C(=O)Nc2ccccc2C(F)(F)F)cc1 (stereo not drawn)	i	i	i	i	86	i	i
COC(=O)c1ccc(NC(C)=O)o1	i	i	nt	i	i	nt	nt
CCc1cc(=O)oc2c(CN3CCN(C)CC3)c(O)c(Cl)cc12	i	i	nt	i	11	i	i
CN(Cc1cc(=O)n2ccsc2n1)C1CCCCC1	i	i	i	i	93	i	i
CCOC(=O)C1CCN(c2ncnc3c2oc2ccc(Cl)cc23)CC1	i	i	i	i	186.9	i	i
Cn1c(CO)nc2c3ccccc3ccc21	i	nt	nt	nt	nt	nt	nt
CC(NC(=O)c1cnc2n(c1=O)CCS2)c1ccccc1 (stereo not drawn)	i	i	i	i	i	nt	nt
COc1ccc(/C=C/C(=O)Nc2cc(C)on2)cc1	i	i	i	i	i	nt	nt
COC(=O)c1ccc(NC(=O)c2ccccc2)o1	i	i	nt	i	25	i	i
Cc1nc(-c2cccc(NS(=O)(=O)c3cccc4ccccc34)c2)cs1	i	i	nt	i	12.3	i	i
COc1ccc(/C=C/C(=O)c2ccccc2O)cc1	i	i	i	i	i	nt	nt
COc1cccc(C2CN(c3ccc(F)cc3F)N=C2c2cccs2)c1OC (stereo not drawn)	i	i	nt	i	25	15	43
COc1ccc(N2CCN(C(=O)NCc3ccc(OC)c(Cl)c3)CC2)cc1	i	i	i	i	16	i	i
COc1ccc(C(=O)Nc2ccc3c(c2)C(=O)c2ccccc2C3=O)cc1OC	i	i	i	i	i	nt	nt
COc1ccc(NC(=S)c2ccncc2)cc1	i	i	i	i	19	i	i
CC1OC23CCCCC2C(C#N)(C(=N)O3)C1(C#N)C#N (stereo not drawn)	i	i	nt	i	12	i	i
O=C(c1cnc2ccc(Cl)cc2c1Cl)N1CCOCC1	i	i	i	i	26	i	i
O=c1[nH]c(C2CCN(S(=O)(=O)c3ccccc3)CC2)nc2c1nnn2Cc1ccccc1	i	i	i	i	i	nt	nt
O=C(Nc1ccccc1C(=O)NC(Cc1c[nH]c2ccccc12)C(=O)O)c1ccccc1 (stereo not drawn)	i	nt	i	i	11	i	i
CN(CC(=O)Nc1ccccc1N1CCCC1)S(=O)(=O)c1ccc(F)cc1	i	nt	nt	nt	nt	nt	nt
c1ccc(N2N=C(c3cccs3)CC2c2ccco2)cc1 (stereo not drawn)	i	i	nt	i	i	nt	nt
OCc1c[nH]c(=S)n1CCOc1cccc(C(F)(F)F)c1	i	nt	nt	nt	nt	nt	nt
SMILES	AI-2 QS mod	Hsp70 act	S1P3 antagonist	S1P4 antagonist	S1P4 ag	S1P4 agonist cf	S1P1 ag
CC(OC(=O)c1cc2sccc2n1C)C(=O)NCc1cccs1 (stereo not drawn)	i	i	i	i	22.5	i	i
O=C(Nc1nc(-c2ccccn2)cs1)C1COc2ccccc2O1 (stereo not drawn)	nt	i	i	i	38	i	i
O=C(CSc1n[nH]c(-c2ccncc2)n1)c1cccc([N+](=O)[O-])c1	i	i	i	i	i	nt	nt
CCCCn1c(N)c(N(CC(C)C)C(=O)CSc2nnc(-c3ccc(Cl)cc3)o2)c(=O)[nH]c1=O	i	nt	nt	nt	nt	nt	nt
CCc1nc(SCC#N)c(C#N)cc1C	i	i	i	i	23.4	i	i
C/C(=N\NC(=O)c1c(Cl)cnn1C)c1cccnc1	i	nt	nt	nt	nt	nt	nt
Nn1cc(-c2ccccc2)nc1SCC(=O)NCC(F)(F)F	i	i	i	i	14	i	i
NC(=O)c1cc2ccc(O)cc2oc1=NCc1ccccc1	i	i	i	i	79	i	i
O=C(NC1CCOCC1)C1CCC(=O)N(CCc2ccc(Cl)cc2)C1 (stereo not drawn)	i	nt	nt	nt	nt	nt	nt
O=C(CCSc1nnc(-c2ccccc2)o1)N1CCOCC1	i	i	i	i	28	i	i
CCN(CC)C(=O)C1CCCN(Cc2ccccc2)C1 (stereo not drawn)	i	i	nt	i	22	i	i
COCCCN1C(=O)c2ccc(C(=O)OCC(=O)NCCc3ccccc3)cc2C1=O	i	i	i	i	16	i	i
Cc1cc(C)cc(Oc2coc3cc(O)ccc3c2=O)c1	i	nt	nt	nt	nt	nt	nt
Cn1c(O)c(C=Nc2ccc(N3CCOCC3)cc2)c(=O)n(C)c1=S	i	i	i	i	30	i	i
O=C(N/N=C/c1cccc(C(F)(F)F)c1)c1cc2c(s1)-c1ccccc1CC2	i	i	nt	i	45	i	i
O=C(O)c1cc(NS(=O)(=O)c2ccc3ccccc3c2)ccc1O	i	nt	nt	nt	nt	nt	nt
O=C(NCC1CCCN(C(=O)CN2CCCCC2)C1)c1ccccc1Cl (stereo not drawn)	i	nt	i	i	i	nt	nt
COc1ccc(OCCSc2nc(-c3ccccc3)cc(=O)[nH]2)cc1	i	i	i	i	31	i	i
COc1ccc(CN2CCC(N3CCC(C(=O)N4CCOCC4)CC3)CC2)c(F)c1	i	i	i	i	11	i	i
O=[N+]([O-])c1ccccc1Nc1nc(-c2cccnc2)cs1	i	nt	nt	nt	nt	nt	nt
COc1ccc(-c2nnn(CC(=O)N(CCCN3CCOCC3)C(C(=O)NC3CCCC3)c3ccco3)n2)cc1 (stereo not drawn)	i	i	i	i	14	i	i
O=C(N/N=C/c1c[nH]c2ccccc12)c1cc(-c2ccc(-c3ccccc3)cc2)n[nH]1	i	i	nt	i	i	nt	nt
Cc1ccc(-c2nnc(SCCC(=O)N3CCOCC3)o2)cc1	i	i	i	i	i	nt	nt
O=[N+]([O-])c1ccc(OCCO)c(P(=O)(c2ccccc2)c2ccccc2)c1	i	nt	i	i	154.6	i	i
CCc1ccc(C(=O)COC(=O)c2nn(C)c(=O)c3ccccc23)cc1	i	i	i	i	i	nt	nt
SMILES	AI-2 QS mod	Hsp70 act	S1P3 antagonist	S1P4 antagonist	S1P4 ag	S1P4 agonist cf	S1P1 ag
COc1cc(CNCCO)cc(Br)c1OCc1ccccc1Cl	i	i	nt	i	i	nt	nt
Cc1cc(C(=O)COC(=O)Cc2n[nH]c(=O)c3ccccc23)c(C)n1-c1ccc2c(c1)OCCO2	i	i	i	i	i	nt	nt
O=C(Nc1ccc(S(=O)(=O)N2CCOCC2)cc1)C1COc2ccccc2O1 (stereo not drawn)	i	i	nt	i	i	nt	nt
CC(C)(C)c1ccc(C(=O)NCC(=O)OCc2ccc([N+](=O)[O-])cc2)cc1	i	i	i	i	14	i	i
Nc1nc(Cl)nc2c1ncn2[C@@H]1O[C@H](CO)[C@@H](O)[C@H]1O	?	i	i	i	i	nt	nt
OC1CCCN(Cc2c3ccccc3cc3ccccc23)C1 (stereo not drawn)	i	i	nt	i	15	i	i

High-throughput results as filed in PubChem.
